Data on 16 molecules can be found in PubChem BioAssay (NCATS).

The conditions of test [1]: Ebola virus entry assay, green fluorescence channel.
The conditions of test [2]: Ebola virus entry assay, blue channel fluorescence.
The conditions of test [3]: Ebola virus entry assay, green fluorescence channel. This is another data set of the same source.
The conditions of test [4]: Ebola virus entry assay, ratio channel readout.
The conditions of test [5]: Ebola virus entry assay, blue channel fluorescence. The source holds these as a separate data set.
For test [6] the following is noted: Ebola virus entry assay, ratio channel.
The conditions of test [7]: Ebola virus entry assay, reporter ratio channel; AC50: Channel type: primary unless noted; outcome: Channel type: primary unless noted.
For test [8] the following is noted: Ebola virus entry assay, green channel fluorescence.
For test [9] the following is noted: Ebola virus entry assay, blue channel fluorescence. The source holds these as a separate data set.
For test [10] the following is noted: Ebola virus entry assay, blue channel (ratio component).

For some of these results: Measured potencies and affinities stand elsewhere. The source made the active and inactive calls.
For efficacy in this document: 0% is about no effect.

Consider `CCN(CC)CCOC(=O)C1(C2CCCCC2)CCCCC1`, for which, in [1], the efficacy was 45% (inactive). Further, the outcome in test [2], in test [3] and in test [4] was inactive. Besides, the results for the AC50 in test [5], in test [6] and in test [7] were 12.6 µM (active), 10 µM (active) and 10 µM (active), respectively.
On to `O=C(NCCN1CCOCC1)c1ccc(Cl)cc1`, for which the efficacy in test [1] was -15.2% (inactive). Also, the molecule was classed as inactive in test [2], in test [3], in [4], in test [5], in test [8] and in test [9]. Moreover, the outcome in test [7] and in test [10] was inactive.
Regarding `COC(=O)N[C@H](C(=O)N[C@@H](Cc1ccccc1)[C@@H](O)CN(Cc1ccc(-c2ccccn2)cc1)NC(=O)[C@@H](NC(=O)OC)C(C)(C)C)C(C)(C)C`, the efficacy in [1] is 21.7% (inactive). For the same molecule, the result in [2], in [3], in test [4], in test [5], in test [8] and in [9] was inactive. For the same molecule, the result in test [7] and in test [10] was inactive.
For `C[C@@H](O)[C@H]1C(=O)N2C(C(=O)O)=C(S[C@@H]3CN[C@H](CNS(N)(=O)=O)C3)[C@H](C)[C@H]12`, the efficacy in test [1] was 41.5% (inactive). Also, the call in [2], in test [3], in [4], in test [5], in test [6] and in [10] was inactive. In addition, in test [7], the AC50 (commonly the midpoint of the concentration-response curve, whichever way the signal moves) is 25.1 µM (active).
On to `CN(C)c1cc(NC(=O)CNC(C)(C)C)c(O)c2c1C[C@@H]1C[C@H]3[C@H](N(C)C)C(=O)C(C(N)=O)=C(O)[C@@]3(O)C(=O)C1=C2O`, for which the efficacy in test [1] was 47.7% (inactive). For the same molecule, the call in test [2], in [3] and in [4] was inactive. The half-maximal activity concentration (AC50) in test [5], in test [6] and in test [7] was 8.91 µM (active) in each case.
As to `Cc1ccc(O)c([C@H](CCN(C(C)C)C(C)C)c2ccccc2)c1`, the efficacy in test [1] is 106% (inactive). Further, the AC50 in test [2] was 12.6 µM (active); in test [5] it was 14.1 µM (active); in [6] it was 12.6 µM (active); in test [7], 12.6 µM (active). Besides, the outcome in test [3] and in test [4] was inactive.
As for `C[C@@H](NCCCc1cccc(C(F)(F)F)c1)c1cccc2ccccc12`, in test [1], the efficacy was -223% (inactive). Moreover, the outcome in [2], in [3] and in test [4] was inactive. The AC50 in test [5] was 3.98 µM (active); in [6], 3.55 µM (active); in test [7], 3.55 µM (active).
Regarding `COCCCOc1cc(C[C@@H](C[C@H](N)[C@@H](O)C[C@H](C(=O)NCC(C)(C)C(N)=O)C(C)C)C(C)C)ccc1OC`, in test [1], the efficacy was 31.8% (inactive). Also, the molecule was classed as inactive in test [2], in [3], in test [4], in test [5], in test [6] and in [7]. For the same molecule, the result in test [10] was inactive.
As for `Nc1nc2c(ncn2COC(CO)CO)c(=O)[nH]1`, the efficacy in [1] is -13.6% (inactive). Besides, the call in test [2], in test [3], in [4], in test [5], in test [8] and in [9] was inactive. For the same molecule, the outcome in test [7] and in test [10] was inactive.
Regarding `CNCCCN1c2ccccc2CCc2ccccc21`, in test [1], the efficacy is 91.8% (inactive). For the same molecule, the outcome in test [2], in test [3] and in test [4] was inactive. Moreover, the AC50 is 10 µM (active) in [5], 7.94 µM (active) in test [6] and 7.94 µM (active) in test [7].
In the case of `O=C1c2cccc3c2[C@H](CCC3)CN1[C@@H]1CN2CCC1CC2`, the efficacy in test [1] was 37.7% (inactive). In addition, the molecule was classed as inactive in test [2], in [3] and in [4]. The concentration at half-maximal activity (AC50) was 20 µM (active) in test [5], 28.2 µM (active) in test [6] and 28.2 µM (active) in test [7].
On to `COc1cc(NCc2ccc3nc(N)nc(N)c3c2C)cc(OC)c1OC`, for which the efficacy in [1] is 44.2% (inactive). The result in test [2], in test [3] and in [4] was inactive. Besides, the AC50 is 35.5 µM (active) in test [5], 28.2 µM (active) in test [6] and 28.2 µM (active) in test [7].
`Nc1cc(-c2ccncc2)c[nH]c1=O`: the efficacy in test [1] is 26.8% (inactive). Further, the molecule was classed as inactive in test [2], in test [3], in test [4], in [5], in test [8] and in [9]. For the same molecule, the result in [7] and in test [10] was inactive.
Consider `CC(C)[N+](C)(CCOC(=O)C1c2ccccc2Oc2ccccc21)C(C)C`, for which the efficacy in [1] is -23.3% (inactive). Moreover, the call in test [2], in test [3], in [4], in test [5], in test [8] and in [9] was inactive. Further, the result in test [7] and in test [10] was inactive.
`CN1CCN(C(=O)O[C@H]2c3nccnc3C(=O)N2c2ccc(Cl)cn2)CC1`: in test [1], the efficacy was 27.7% (inactive). For the same molecule, the call in [2], in test [3], in test [4], in [5], in [8] and in test [9] was inactive. Also, the outcome in test [7] and in test [10] was inactive.
`Cc1nc(-c2ccc(OCC(C)C)c(C#N)c2)sc1C(=O)O`: the efficacy in test [1] was 65.9% (inactive). Besides, the molecule was classed as inactive in test [2], in [3], in test [4], in test [5], in test [9] and in [7]. The result in test [10] was inactive.
